The values below come from PubChem BioAssay AID588689 (Southern Research Specialized Biocontainment Screening …, 2011).

Among all 340,000 compounds or so, about 1,000 (0.29%) were called active. Rule as the data show it: inconclusive = inhibition above about 29% without an active follow-up result; inactive = below that. Not all results are given here. Potency and affinity values are given separately.

The target in the experiment is Genome polyprotein (Dengue virus type 2 (strain 16681-PDK53)) (UniProt P29991). The experiment can be described thus: flavivirus cap methylation enzyme inhibition – biochemical, confirmation dose response, primary screen (AID 588689). The following applies: Dengue-2 NS5 methyltransferase capping enzyme assay, at 25 µM, stronger effect = higher value.
The mark [1] stands for this setting: measured here: pilot screen replicate inhibition.

Genome polyprotein (Dengue virus type 2 (strain 16681-PDK53)), sequence (P29991 whole entry, looked up): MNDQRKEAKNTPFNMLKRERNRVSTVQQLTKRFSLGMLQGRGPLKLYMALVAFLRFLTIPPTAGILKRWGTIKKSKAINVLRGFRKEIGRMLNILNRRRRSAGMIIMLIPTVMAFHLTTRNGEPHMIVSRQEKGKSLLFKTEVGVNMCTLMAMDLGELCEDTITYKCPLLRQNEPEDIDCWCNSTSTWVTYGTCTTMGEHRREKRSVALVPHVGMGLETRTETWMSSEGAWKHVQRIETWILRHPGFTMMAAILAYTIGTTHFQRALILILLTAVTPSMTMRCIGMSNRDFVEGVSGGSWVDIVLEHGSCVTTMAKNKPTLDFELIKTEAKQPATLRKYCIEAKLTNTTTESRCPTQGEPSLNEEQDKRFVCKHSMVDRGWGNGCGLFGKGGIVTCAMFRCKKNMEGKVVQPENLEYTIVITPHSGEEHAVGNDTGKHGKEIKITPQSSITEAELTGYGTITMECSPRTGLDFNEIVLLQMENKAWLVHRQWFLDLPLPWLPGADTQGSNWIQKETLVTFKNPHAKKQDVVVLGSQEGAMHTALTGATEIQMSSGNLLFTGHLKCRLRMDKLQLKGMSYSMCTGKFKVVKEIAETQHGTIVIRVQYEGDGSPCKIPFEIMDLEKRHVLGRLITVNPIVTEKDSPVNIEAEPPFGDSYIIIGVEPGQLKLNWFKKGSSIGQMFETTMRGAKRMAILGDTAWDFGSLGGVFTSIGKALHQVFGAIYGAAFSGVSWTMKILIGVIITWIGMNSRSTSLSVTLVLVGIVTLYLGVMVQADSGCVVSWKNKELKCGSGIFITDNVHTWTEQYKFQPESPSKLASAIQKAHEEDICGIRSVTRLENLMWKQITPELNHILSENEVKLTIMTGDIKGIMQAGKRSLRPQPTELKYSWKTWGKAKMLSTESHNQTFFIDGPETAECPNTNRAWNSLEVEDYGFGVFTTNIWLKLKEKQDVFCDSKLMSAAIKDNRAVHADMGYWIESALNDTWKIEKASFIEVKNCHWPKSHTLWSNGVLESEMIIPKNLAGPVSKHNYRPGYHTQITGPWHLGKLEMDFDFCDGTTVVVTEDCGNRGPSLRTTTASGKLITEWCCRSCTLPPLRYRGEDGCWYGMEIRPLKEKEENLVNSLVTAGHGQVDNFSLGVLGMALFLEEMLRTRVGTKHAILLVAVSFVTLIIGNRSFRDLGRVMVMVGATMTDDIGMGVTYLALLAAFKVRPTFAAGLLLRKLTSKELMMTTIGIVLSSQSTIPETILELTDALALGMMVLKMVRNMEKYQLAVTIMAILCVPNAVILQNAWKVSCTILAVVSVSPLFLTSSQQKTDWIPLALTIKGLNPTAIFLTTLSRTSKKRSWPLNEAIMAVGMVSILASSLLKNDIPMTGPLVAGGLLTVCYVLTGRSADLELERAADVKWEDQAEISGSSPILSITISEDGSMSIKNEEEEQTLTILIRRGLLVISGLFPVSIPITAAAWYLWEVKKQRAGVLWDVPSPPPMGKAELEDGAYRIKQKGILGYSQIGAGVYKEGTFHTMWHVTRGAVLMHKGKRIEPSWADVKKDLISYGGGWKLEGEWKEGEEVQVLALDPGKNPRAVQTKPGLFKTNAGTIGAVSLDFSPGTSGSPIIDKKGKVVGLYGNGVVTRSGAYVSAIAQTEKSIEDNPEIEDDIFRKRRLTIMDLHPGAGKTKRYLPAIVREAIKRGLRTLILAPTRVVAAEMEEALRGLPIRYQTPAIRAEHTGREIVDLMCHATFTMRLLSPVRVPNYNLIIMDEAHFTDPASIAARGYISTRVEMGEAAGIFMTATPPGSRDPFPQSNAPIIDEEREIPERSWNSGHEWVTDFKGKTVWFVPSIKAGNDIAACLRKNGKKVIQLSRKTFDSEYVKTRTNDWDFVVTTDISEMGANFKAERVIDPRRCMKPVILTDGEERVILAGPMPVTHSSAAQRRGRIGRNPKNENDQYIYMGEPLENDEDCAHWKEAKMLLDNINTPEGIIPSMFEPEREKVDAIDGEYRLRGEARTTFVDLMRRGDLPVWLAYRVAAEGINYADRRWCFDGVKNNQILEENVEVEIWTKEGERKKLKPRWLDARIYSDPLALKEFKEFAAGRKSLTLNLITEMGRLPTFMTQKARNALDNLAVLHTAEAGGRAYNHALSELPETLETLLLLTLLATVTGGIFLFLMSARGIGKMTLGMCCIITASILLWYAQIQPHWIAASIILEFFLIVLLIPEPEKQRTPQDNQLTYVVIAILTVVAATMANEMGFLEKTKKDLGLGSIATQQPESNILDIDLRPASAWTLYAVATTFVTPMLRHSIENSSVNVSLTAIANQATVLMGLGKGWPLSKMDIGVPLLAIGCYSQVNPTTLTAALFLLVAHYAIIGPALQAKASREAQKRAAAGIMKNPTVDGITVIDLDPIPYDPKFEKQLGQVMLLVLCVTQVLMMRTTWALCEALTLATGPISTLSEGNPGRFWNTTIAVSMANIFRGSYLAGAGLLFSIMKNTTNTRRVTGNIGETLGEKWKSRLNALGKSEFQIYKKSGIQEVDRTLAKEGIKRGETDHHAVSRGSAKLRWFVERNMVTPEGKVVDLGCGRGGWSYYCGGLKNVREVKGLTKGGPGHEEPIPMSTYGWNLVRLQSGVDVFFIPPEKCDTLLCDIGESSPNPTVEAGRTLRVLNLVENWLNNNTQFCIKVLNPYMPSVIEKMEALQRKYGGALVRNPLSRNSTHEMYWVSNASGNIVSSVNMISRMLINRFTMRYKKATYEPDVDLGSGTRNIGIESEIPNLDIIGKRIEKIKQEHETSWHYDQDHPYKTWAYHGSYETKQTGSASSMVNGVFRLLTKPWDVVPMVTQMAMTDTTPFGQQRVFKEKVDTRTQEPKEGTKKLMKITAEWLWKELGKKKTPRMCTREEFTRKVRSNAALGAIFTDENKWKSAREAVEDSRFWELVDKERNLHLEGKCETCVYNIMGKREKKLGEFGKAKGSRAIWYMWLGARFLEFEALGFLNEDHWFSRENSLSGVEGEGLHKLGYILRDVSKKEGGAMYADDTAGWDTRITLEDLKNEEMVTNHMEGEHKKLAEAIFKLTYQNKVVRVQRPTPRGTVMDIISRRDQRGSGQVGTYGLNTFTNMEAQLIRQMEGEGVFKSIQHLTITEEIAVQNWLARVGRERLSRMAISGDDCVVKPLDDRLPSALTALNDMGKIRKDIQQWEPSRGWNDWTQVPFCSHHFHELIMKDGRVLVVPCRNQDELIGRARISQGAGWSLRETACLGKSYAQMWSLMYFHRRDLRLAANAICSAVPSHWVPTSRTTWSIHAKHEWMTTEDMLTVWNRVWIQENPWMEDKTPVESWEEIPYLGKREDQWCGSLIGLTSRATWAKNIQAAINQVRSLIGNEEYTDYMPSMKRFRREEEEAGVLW

Consider `Cc1occc1C(=O)NNC(=O)COc1ccc(Br)cc1Br`, for which the inhibition is -1.83% (inactive). Consider `CCNC(=O)C1CCCN(c2nc(C)cc(C)n2)C1` (stereo unspecified), for which the inhibition is 3.17% (inactive). For `Cc1nn(C(=O)c2ccc3c(c2)OCO3)c(N)c1-c1ccccc1`, the inhibition is -2.78% (inactive). On the same count and under the same terms, for `CCc1ccc(/C=C2\SC(=S)N(CCCC(=O)Nc3nccs3)C2=O)cc1` the value was 5.18% (inactive); for `COc1ccc(C(=O)Cn2c(C(C)=O)nc3ccccc32)cc1`, -4.63% (inactive). For the molecule `COc1ccc(N2CCN(C(=O)CC3NC4CCCCC4NC3=O)CC2)cc1` (stereo unspecified), the inhibition was 4.8% (inactive). Also, the inhibition under setting [1] was -0.61%. `CCC(Oc1ccccc1)C(=O)N1CCN(S(=O)(=O)c2ccccc2)CC1` (stereo unspecified): the inhibition was -3.63% (inactive). For the molecule `Cc1cccc(C)c1N(CC(=O)NCc1ccco1)C(=O)CNS(=O)(=O)c1ccc(F)cc1`, the inhibition is -7.48% (inactive).

On to `CC1(C)C(=O)C2(CCCCC2)C(=O)OC1c1ccc(O)cc1` (stereo unspecified), for which the inhibition was 5.67% (inactive).

Turning to `Cc1cc(=O)oc2c(CN3CCN(CCO)CC3)c(O)ccc12`, the inhibition is -1.72% (inactive).

`OCCOCCN1CCN(C(=S)Nc2ccccc2)CC1`: the inhibition was -12.4% (inactive).

Regarding `O=[N+]([O-])c1ccc(N2CCN(CCOCCO)CC2)c([N+](=O)[O-])c1`, the inhibition was -3.06% (inactive). Same read-out and setting: for `O=S(=O)(c1ccc(Br)cc1Cl)N1CCN(CCO)CC1` the value was 0.74% (inactive).

Take `Cc1noc(C)c1C(=O)OCC(=O)N1CCc2ccccc21`: the inhibition was -4.42% (inactive). The same measure, in the same setting: the result for `CN(C(=O)c1ccc(NC(=O)Cc2ccc(NC(=O)C3CCCN(C(=O)C4CCC4)C3)cc2)cc1)C1CC1` (stereo unspecified) reads -5.79% (inactive). The same measure, in the same setting: for `Cc1ccc(NC(=O)CSc2nncs2)cc1Cl` the value was -5.19% (inactive); for `O=C(c1ccc(F)cc1F)N1CCCc2ccccc21`, -15% (inactive); for `Cc1noc(NS(=O)(=O)c2ccc(NC(=O)c3cc(F)c(F)c(F)c3F)cc2)c1C`, 8.65% (inactive). The same measure, in the same setting: the result for `Cc1ccccc1C(=O)Nc1ccc(S(=O)(=O)Nc2onc(C)c2C)cc1` reads -6.85% (inactive); that for `Cc1noc(NS(=O)(=O)c2ccc(NC(=O)c3ccc(F)cc3)cc2)c1C`, 11.3% (inactive). Take `Cc1noc(NS(=O)(=O)c2ccc(NC(=O)c3cccc(S(=O)(=O)Nc4ccccc4F)c3)cc2)c1C`: the inhibition is -5.34% (inactive).

In the case of `CC(=O)C1=C(O)C(=O)N(Cc2ccccc2)C1c1ccc(N(C)C)cc1` (stereo unspecified), the inhibition was -5.27% (inactive). The inhibition under setting [1] is -5.49%.

Regarding `CC(C1CC1)N(Cc1ccccc1)C(=O)NC(=O)c1cccc(F)c1` (stereo unspecified), the inhibition was -0.76% (inactive). Same read-out and setting: for `O=C(CN1C(=O)C2CC=CCC2C1=O)Nc1cc(C(F)(F)F)ccc1N1CCCC1` (stereo unspecified) the value was 4.32% (inactive). With `CC1(C)CC[C@]2(C(=O)O[C@@H]3OC(CO)[C@@H](O)[C@H](O)[C@H]3O)CC[C@]3(C)C(=CCC4[C@@]5(C)CC[C@H](O[C@@H]6OC(C(=O)O)[C@@H](O)[C@H](O)[C@H]6O)C(C)(C)C5CC[C@]43C)[C@@H]2C1` (stereo partly specified), the inhibition was 20.2% (inactive). For the same molecule, the inhibition under setting [1] worked out at 2.42%. With `CC1(C)CC[C@]2(C(=O)O[C@@H]3O[C@H](CO)[C@@H](O)[C@H](O)[C@H]3O)CC[C@]3(C)C(=CCC4[C@@]5(C)CC[C@H](O[C@@H]6O[C@H](C(=O)O)[C@@H](O[C@H]7OC[C@@H](O)[C@@H](O)[C@@H]7O)[C@H](O)[C@H]6O)C(C)(C)C5CC[C@]43C)[C@@H]2C1` (stereo partly specified), the inhibition was -9.97% (inactive). Still for that read-out and setting: for `COCCCN(Cc1ccco1)C(=O)CSc1nc2ncccc2[nH]1` the value was -4.52% (inactive). In the case of `Cc1oc(-c2ccccc2Cl)nc1CS(=O)CC(=O)NCCCN1CC(C)CC(C)C1` (stereo unspecified), the inhibition is 2.33% (inactive). Same read-out and setting: for `COc1cccc(/C=C2\Oc3cc(OCC(=O)N4CCC[C@H]4C(=O)O)ccc3C2=O)c1` the value was 2.17% (inactive).

On to `COc1ccc(/C=C2\Oc3cc(OCC(=O)N4CC(O)C[C@H]4C(=O)O)ccc3C2=O)cc1OC` (stereo partly specified), for which the inhibition is -10.1% (inactive).

For the molecule `CC(=O)CCS(=O)(=O)c1ccc(Oc2ccc(S(=O)(=O)CCC(C)=O)cc2)cc1`, the inhibition is 3.83% (inactive). `O=C(O)c1cccc(Nc2nc3ccccc3nc2NS(=O)(=O)c2ccccc2)c1`: the inhibition was 19.8% (inactive). Same read-out and setting: for `CC(=O)Nc1ccc(S(=O)(=O)Nc2nc3ccccc3nc2Nc2ccccc2)cc1` the value was -18.8% (inactive).

As to `COc1cccc(Nc2nc3ccccc3nc2NS(=O)(=O)c2cccs2)c1`, the inhibition was 16.4% (inactive). For the same molecule, the inhibition under setting [1] was found to be 3.81%. As for `O=C(O)c1ccc(Nc2nc3ccccc3nc2NS(=O)(=O)c2cccs2)cc1`, the inhibition is 19.7% (inactive). Regarding `Cc1cccc(S(=O)(=O)Nc2nc3ccccc3nc2Nc2cccc(C(=O)O)c2)c1`, the inhibition is 27.7% (inactive). The same measure, in the same setting: for `O=C(O)c1cccc(Nc2nc3ccccc3nc2NS(=O)(=O)c2ccc(F)cc2)c1` the value was 8.81% (inactive); for `CCc1ccc(/C=C2\SC(=S)N(CCCC(=O)N(CCO)c3ccccc3)C2=O)cc1`, 2.75% (inactive); for `Cc1ccc(-c2nc3ccccc3[nH]2)cc1NC(=O)c1sc2cc(Cl)ccc2c1Cl`, -3.63% (inactive). The same measure, in the same setting: for `CCC(C)C(NC(=O)c1ccccc1NC(=O)c1ccccc1)C(=O)O` (stereo unspecified) the value was -1.16% (inactive). Same read-out and setting: for `O=C(NNC(=O)c1ccccc1-n1cccc1)c1cccc(Cl)c1` the value was -3.46% (inactive). As to `CCCC(C)NNC(=O)c1cc2ccccc2[nH]1` (stereo unspecified), the inhibition is 0% (inactive).

Turning to `COc1ccc(Cl)cc1Nc1nc(-c2sc(NC(=O)C(C)(C)C)nc2C)cs1`, the inhibition is -12% (inactive). Still for that read-out and setting: for `Cc1ccc(-c2cccc(C3CC=CC4C3C(=O)N(Cc3ccccc3)C4c3cc(C)ccc3F)c2)cc1` (stereo unspecified) the value was -5.46% (inactive). On to `COc1cc(S(=O)(=O)Nc2cccc(C)c2)ccc1NC(=O)c1ccncc1`, for which the inhibition is -1.47% (inactive). Take `N#CC1=C(N)C2=CCCC[C@H]2[C@H](c2cccc(F)c2)C1(C#N)C#N`: the inhibition is -4.34% (inactive). Consider `O=C(O)c1ccccc1NS(=O)(=O)c1ccc(NN=Cc2ccccc2F)c([N+](=O)[O-])c1`, for which the inhibition was 9.54% (inactive). In the case of `CC(=O)Nc1ccc(C=NNc2ccc(S(=O)(=O)Nc3ccccc3C(=O)O)cc2[N+](=O)[O-])cc1`, the inhibition is 12.4% (inactive). On the same count and under the same terms, for `COc1ccc(C=NNc2ccc(S(=O)(=O)Nc3ccccc3C(=O)O)cc2[N+](=O)[O-])c(OC)c1` the value was 17% (inactive); for `COc1cc(C=NNc2ccc(S(=O)(=O)Nc3ccccc3C(=O)O)cc2[N+](=O)[O-])ccc1O`, 17.4% (inactive). Still for that read-out and setting: the result for `CCOc1ccc(OCC)c(S(=O)(=O)n2cnc(C)c2)c1` reads 4.27% (inactive); that for `CC(C)N1CCc2c(sc(NC(=O)c3ccco3)c2C(N)=O)C1`, -17.8% (inactive). As for `O=C(NN=C1CCN(Cc2ccccc2)CC1)c1ccccc1`, the inhibition is -11% (inactive).

In the case of `CSc1nc(N)nc2c1ncn2CC(=O)NCCCc1ccccc1`, the inhibition was -9.58% (inactive). The inhibition under setting [1] is -1.21%. Turning to `Cc1cc(O)c(C(C)C)cc1N=Cc1cc([N+](=O)[O-])ccc1O`, the inhibition was 73.1% (inactive). The same measure, in the same setting: for `Cc1cc(O)c(C(C)C)cc1N=Cc1ccccc1O` the value was 73.5% (inactive); for `CN(C(=O)c1cc(C(=O)N(C)c2ccccc2)cc([N+](=O)[O-])c1)c1ccccc1`, -8.48% (inactive); for `Cc1oc2ccc(O)cc2c1C(=O)c1ccc([N+](=O)[O-])cc1`, -2.6% (inactive). `COc1ccc(OC)c(C(=O)c2c(C)oc3cc([N+](=O)[O-])c(O)c([N+](=O)[O-])c23)c1`: the inhibition was 25.1% (inactive).

Turning to `Cc1oc2ccc(O)cc2c1C(=O)c1ccc(Br)cc1`, the inhibition was 1.53% (inactive). In the case of `Cc1ccc(C(=O)c2coc3cc([N+](=O)[O-])c(O)c([N+](=O)[O-])c23)cc1`, the inhibition was 8.29% (inactive). In the case of `CCc1ccc(NC(=O)Cn2ncc3c4ccccc4n(C)c3c2=O)cc1`, the inhibition is -6.09% (inactive). On the same count and under the same terms, the result for `CCCOc1ccc(C(=O)CCC(=O)Nc2ccc(N3CCN(C)CC3)cc2)cc1` reads -15.3% (inactive); that for `CCOC(=O)c1c(C)nn(-c2ccc(NC(=O)/C=C/C(=O)O)cc2)c1C`, -3.06% (inactive); that for `CCOC(=O)c1c(NC(=O)/C=C\C(=O)O)sc(C)c1-c1ccccc1`, -5.1% (inactive). Still for that read-out and setting: the result for `CCc1c(C)sc(NC(=O)/C=C/C(=O)O)c1C(N)=O` reads -7.73% (inactive); that for `Cc1sc(NC(=O)/C=C/C(=O)O)c(C(N)=O)c1-c1ccc(C(C)(C)C)cc1`, 15.2% (inactive). The same measure, in the same setting: for `COC(=O)c1c(NC(=O)/C=C/C(=O)O)sc(C)c1-c1ccc(C)cc1` the value was -1.47% (inactive); for `CCOC(=O)c1c(NC(=O)/C=C/C(=O)O)sc(C)c1-c1ccc(F)cc1`, 23.7% (inactive).

As to `COC(=O)c1c(NC(=O)/C=C/C(=O)O)sc(Cc2ccccc2)c1C`, the inhibition is 8.38% (inactive). On to `COC(=O)c1c(NC(=O)/C=C/C(=O)O)sc(C)c1-c1ccc(C)c(C)c1`, for which the inhibition was 18.9% (inactive). Consider `NC(=O)C1(N2CCCCC2)CCN(C2CC(=O)N(Cc3cccs3)C2=O)CC1` (stereo unspecified), for which the inhibition is -7.74% (inactive). The same measure, in the same setting: for `O=C(N/N=C/c1ccccc1O)C(=O)Nc1ccccn1` the value was -0.76% (inactive). Turning to `CCCn1c(SCc2cc(=O)[nH]c3ccccc23)nc2c1c(=O)n(C)c(=O)n2C`, the inhibition is -2.04% (inactive). Moreover, the inhibition under setting [1] was -0.155%. For `Cc1ccccc1Cn1c(CN2CCN(C(=O)c3ccco3)CC2)nc2c1c(=O)n(C)c(=O)n2C`, the inhibition is -5.56% (inactive).

As for `CCc1ccc(NS(=O)(=O)c2ccc3oc(=O)ccc3c2)cc1`, the inhibition was 1.32% (inactive). The inhibition under setting [1] worked out at 1.83%. On to `O=C(NCc1ccccc1)c1cccc(S(=O)(=O)NCc2ccccc2)c1`, for which the inhibition is -6.73% (inactive). Still for that read-out and setting: the result for `O=C(Nc1ccc(C(F)(F)F)cc1)C1CCCCN1S(=O)(=O)c1ccccc1` (stereo unspecified) reads -9.59% (inactive). Same read-out and setting: for `COc1ccc(-n2nc(C(=O)NCC(=O)N(C)Cc3ccccc3)c3ccccc3c2=O)cc1` the value was -2.44% (inactive).

As to `O=C1C(Cl)=C(N2CCCCCC2)C(=O)N1c1ccccc1Cl`, the inhibition was 8.59% (inactive). Same read-out and setting: for `Cc1ccccc1N1C(=O)C(Cl)=C(N2CCCCCC2)C1=O` the value was -0.78% (inactive); for `CCc1ccccc1N1C(=O)c2cccc3c(N4CCOCC4)c([N+](=O)[O-])cc(c23)C1=O`, -4.86% (inactive); for `Cc1ccccc1N1C(=O)C(Cl)=C(N2CCN(c3ccccc3)CC2)C1=O`, -3.27% (inactive). Regarding `O=C1C(Cl)=C(N2CCCCC2)C(=O)N1c1ccccc1Cl`, the inhibition was 16.1% (inactive).

The term inhibition denotes the drop in the measured response relative to a control, in per cent.
